According to ChEMBL document CHEMBL4888484, “Replenishing the malaria drug discovery pipeline: Screening and hit evaluation of the MMV Hit Generation Library 1 (HGL1) against asexual blood stage Plasmodium falciparum ,using a nano luciferase reporter read-out” (2022):
Values joined by “and” are separate entries in the source; they are usually repeats but may differ in a detail not shown here. Equal entries are not always repeated. The campaign covered roughly 150,000 compounds. About 540 (0.36%) showed an effect of 50% or more. The sample as a whole holds a higher share of strong results than the screen did.

Test system: Plasmodium falciparum
Assay: Primary screen in NF54 nanoGlo assay, in single point, at 2uM, 72h; a lower Z score goes with more inhibition
Assay type: functional, Erythrocyte
Settings: timepoint 72 hour

Structure (SMILES) | % Inhibition | Z score | % Inhibition (2 µM)
Oc1ccc(-c2cc(O)cc(CC[C@H]3CCCCN3)c2)nc1 | -14% | 1.77 | 
Cn1c(CN2CCN(c3ccnc4ccccc34)CC2)cc(=O)n(C)c1=O | 17% | -2.24 | 
COc1ccc(S(=O)(=O)N2CCC(c3cc(N)on3)CC2)cc1Cl | 57% | -3.68 | 
Cc1nc(N)nc(C(F)(F)F)c1Br | -1% | 0.16 | 
Cc1nc(O)cc(CN2CCCCC2)n1 | -11% | 1.95 | 
CN1CCN(c2nc3c(c(Oc4cccc(F)c4)n2)CN(S(=O)(=O)c2cccc(Cl)c2)CC3)CC1 | -5% | 0.66 | 
COc1ccc(-c2cc(C(F)(F)F)nc(-n3nc(-c4cccc(C)c4)c(C)c3-c3cccc(C)c3)n2)cc1 | -7% | 1.42 | 
Cc1ccccc1OC[C@@H](O)CN(C(C)C)C(C)C | -2% | 0.31 | 
CC(C)(C)OC(=O)N1CCN(c2nnc(NC(=O)c3c(F)cccc3F)[nH]2)CC1 | -14% | 1.7 | 
CN1CCCC[C@@H]1CNC(=O)c1ccc2nc(-c3ccc(F)cc3)cn2c1 | -5% | 0.91 | 
Clc1ccc(COc2ccc(Cl)cc2CNCCCn2ccnc2)c(Cl)c1 | 94% | -11.1 | 
Cc1nn(-c2ccccn2)c(O)c1C(c1ccccc1)c1c(C)nn(-c2ccccn2)c1O | 96% | -9.38 | 
CC12CN(S(=O)(=O)c3ccc4c(c3)OCCO4)C3(C(=O)NCCc4ccccc4)CC1CCC23C (stereo unspecified) | -11% | 1.42 | 
CCc1nc2c(c(OC3CCN(C(=O)c4ccn(CC)n4)CC3)n1)CCOCC2 | -11% | 1.12 | 
CC(C)CNC(=O)[C@H](C)NCCn1cccn1 | -2% | 0.23 | 
O=C(CCCn1cccn1)NS(=O)(=O)c1ccc2ccccc2c1 | -7% | 0.99 | 
Cc1ccc(-n2nnnc2C2(NC(C)C)CCCC2)cc1 | -3% | 0.43 | 
COc1ccc(C)c2sc(N(Cc3cccnc3)C(=O)c3ccn(C)n3)nc12 | -12% | 2 | 
COc1ccc(-n2ncc3c(N)c4c(nc32)CCCC4=O)cc1 | 56% | -1.02 | 
COc1ccccc1CN1COc2cc3c(cc2C1)OCO3 | 56% | -4.75 | 
Cc1ccc(CN2CCN(CC(=O)Nc3cc(C)on3)C(=O)C2=O)cc1 | 0% | -0.03 | 

Structure (SMILES) | % Inhibition | Z score | % Inhibition (2 µM)
CCOC(=O)c1c(CN2CCCC2)n(C)c2cc(-c3cccnc3)c(O)c(Cn3ccnc3)c12 | 58% | -10.36 | 
N#Cc1cccc(CN2Cc3nc[nH]c3C[C@H]2C(=O)NCc2ccco2)c1 | -5% | 0.75 | 
COc1cccc(-c2nc(C)c(C(=O)NCc3nnc4ccccn34)s2)c1 | -3% | 0.36 | 
Cc1nc[nH]c1CN(Cc1c(C)nn(C)c1C)C(C)C | -7% | 0.99 | 
Cc1nn(-c2ccc(Cl)cc2)cc1-c1noc(C(=O)NC2CCC(C)CC2)n1 (stereo unspecified) | -10% | 1.19 | 
COC(=O)C1CN(C(=O)CCc2cnn(C)c2)CC1c1ccccc1 (stereo unspecified) | -13% | 2.28 | 
COc1ccc2c(c1)C(=O)N(Cc1ccccc1)C(=O)C2(C)C | -10% | 1.06 | 
Cc1cccc2ncnc(N(C)[C@@H](C)Cc3ccc(O)cc3)c12 | 77% | -16.2 | 
COc1cc(C(c2c(C)n(C)n(-c3ccccc3)c2=O)c2c(C)n(C)n(-c3ccccc3)c2=O)c(Br)c(Br)c1OCc1ccccc1 | 35% | -0.45 | 
Cc1sc2nc(-c3ccccn3)nc(NCC(=O)N3CCC(O)CC3)c2c1-c1ccccc1 | 25% | -2.12 | 
CCOc1cc(-c2cc(-c3ccccc3O)nc3ccc4ccccc4c23)cc(Br)c1O | 82% | -8.45 | 
O=C(N[C@H]1CCc2cc(F)c(F)c(F)c21)N1CCn2ncnc2C1 | -5% | 1.12 | 
COc1ccc(Cl)cc1-c1cc(C(=O)N2CCOCC2)ccn1 | 3% | -0.54 | 
COC(=O)CC(C)NC(=O)CC(C)NC(=O)C1CCCC1 (stereo unspecified) | -9% | 1.14 | 
COc1ccc(Cc2n[nH]c3c2CN(Cc2nccs2)CC3)cc1OC | 6% | -0.85 | 
COc1ccc(-c2cc3nc(C)cc(N4CCC(C(=O)NCc5ccccc5)CC4)n3n2)cc1 | 4% | -0.42 | 
COCC(=O)N1CCc2cc3ccc2[C@@H]1c1cccc(c1)OCCCNC(=O)c1cc(ccc1O)O3 | -2% | 0.47 | 
COCCN(CCOC)C[C@H](O)Cn1c(-c2ccccc2)c(-c2ccccc2)c2cc(C)ccc21 | 0% | 0.06 | 
C[C@H]1CCC[C@@H](NCCc2ccccc2)CCC/C=C/c2cc(O)cc(O)c2C(=O)O1 | 73% | -6.47 | 
CCc1ccc(NC(=O)c2sc3nc(C)c(C(=O)Nc4ccc(C)cc4C)c(-c4ccccc4Cl)c3c2N)cc1 | 40% | -2.96 | 
Cc1cccc(CN2CCN(C(=O)c3cc(C)nc(N)n3)[C@@H](C)C2=O)c1 | -2% | 0.2 | 

Structure (SMILES) | % Inhibition | Z score | % Inhibition (2 µM)
Cc1ccc(NC(=O)c2c(C)nc3sc(C(=O)NCc4ccccc4)c(N)c3c2-c2cccnc2)c(C)c1 | 21% | -3.35 | 
CCOc1ccc2nc(CN(C)[C@@H]3CCCC[C@@H]3O)ccc2c1 | -18% | 1.9 | 
O=C(CCS(=O)(=O)c1ccccc1)N1CC[C@H](Oc2cc(C(F)(F)F)ccn2)C1 | -6% | 1.09 | 
C[C@H](NC(=O)c1ccco1)c1cc2c(cc1Br)OCCCO2 | 60% | 0.9 | 
CC(=O)Nc1c(-c2ccc(F)cc2)c(C)nn1-c1ccc(C(=O)Nc2nc(C)cs2)cc1 | -1% | 0.19 | 
CC1CCN(Cn2c(=S)sc3ccccc32)CC1 | -4% | 0.63 | 
Cc1nccc(-c2cc(O)cc(CC[C@H]3CCCCN3)c2)n1 | -12% | 2.52 | 
COc1cccc(S(=O)(=O)N2CCC(OCCOCc3ccccc3)CC2)c1 | 40% | -0.89 | 
COc1cccc(-c2nc(C)c(C(=O)Nc3n[nH]c(CC(C)C)n3)s2)c1 |  |  | 82% and 77%
CC1=C(C(=O)NCCC(F)(F)F)Cn2nnnc2N1C | 0% | 0.01 | 
CCC[N+]1(CC#C[C@@](O)(c2ccccc2)C(C)(CC)CC)CCCCC1 | 54% | -8.65 | 
CC(C)N1CC[C@H](NCCc2ccccc2)C1 | -6% | 0.77 | 
NC(=O)[C@@H]1CN(Cc2ncc(C(F)(F)F)s2)CCO1 | -12% | 1.56 | 
Cc1ccccc1C(=O)N1[C@H](C(=O)NC2CC2)COC12CCN(C(=O)c1ccc(F)cc1)CC2 | -2% | 0.23 | 
Cn1nnc(C(=O)N2CCC(c3ccccc3)(N3CCCC3)CC2)n1 | 7% | -1.29 | 
CC(C)CCn1nnnc1[C@]1(N(C)C)CCCN(C(=O)c2cccn2C)C1 | 92% | 1.07 | 
Cc1nn(CCO)c(C)c1[C@@H]1NCCc2[nH]cnc21 | -16% | 2.3 | 
Cn1cc([C@@H]2CCCN2Cc2nccn2Cc2ccccc2)cn1 | -5% | 0.74 | 
O=C1c2ccccc2C(=O)N1Cc1cnc(N2CCCCC2)s1 | 45% | 0.07 | 
Cc1ccc([C@H](C)NC(=O)CCc2ccc3[nH]cnc3c2)cc1 | -2% | 0.33 | 
Cc1cc(C(F)(F)F)n(C[C@@H](C)Cn2cc(-c3cncnc3)nn2)n1 | -6% | 0.77 | 

Structure (SMILES) | % Inhibition | Z score | % Inhibition (2 µM)
CCc1nc(C#N)cc(N2CCC[C@@H]2CS(C)(=O)=O)n1 | -2% | 0.21 | 
c1cc(Oc2ccc3nnnn3n2)cc(-c2nnco2)c1 | -14% | 1.28 | 
CCCCN(C(=O)Nc1nc2ccccc2s1)C1CC1 | -5% | 0.64 | 
O=C(Nc1ccc(-n2cnnn2)cc1)c1coc(-c2ccccc2)n1 | -6% | 1.22 | 
Cn1cccc1-c1nc2cc(N)ccc2[nH]1 | -3% | 0.34 | 
COc1ccc(CCNC(=O)c2cc3c(=O)[nH]c(C)cn3n2)cc1OC | 61% | -7.83 | 
Cc1nc(CC(=O)Nc2cc(C3CC3)nn2-c2ccccc2)cs1 | 38% | -0.78 | 
C[C@@H](CNc1nc(-c2ccccc2)nc2nc(-c3ccc(Cl)cc3)oc12)N1CCOCC1 | -17% | 2.25 | 
COc1ccccc1COC(=O)Nc1c(C)nn(C)c1Cl | 2% | -0.32 | 
Cc1cccc(C(=O)N=C(N)Nc2nc3ccccc3s2)c1 | -8% | 0.72 | 
CC(C)c1nccn1CC(=O)NC(C1CC1)C1CC1 | 1% | -0.12 | 
Cc1ccc(S(=O)(=O)Nc2c(S(=O)(=O)c3ccc(C)cc3)c3nc4ccccc4nc3n2CCC(C)C)cc1 | 85% | -10.94 | 
Cc1ccc(NC(=O)Cn2cc(S(=O)(=O)N3CCCCCC3)ccc2=O)c(C)c1 | -2% | 0.3 | 
C[C@H]1NC(=O)N(c2cccc(C#N)c2)C1=O | -4% | 0.53 | 
Cc1cccc(OCCN2C(=O)N[C@@]3(CCCCc4ccccc43)C2=O)c1 | 4% | -0.78 | 
CCc1cc2c(N3CC(c4ncc(C5CC5)cn4)C3)ncnc2s1 | 0% | -0.06 | 
CC(C)(C)n1nc2nc(N3CCCC3)nc(-c3ccc(F)c(Cl)c3)c2c1N | -2% | 0.26 | 
Cc1ccc(-c2cc(C(=O)Nc3ncccc3Cl)c3ccccc3n2)s1 | 3% | -0.34 | 
